Consider 23 molecules from PubChem BioAssay (NCATS).

Records with an inconclusive call do not appear. Active and inactive are the calls of the source. Unless noted, calls come from the whole dose curve; as a rule, active = well fitted curve in the direction sought with a large enough effect; inconclusive = small, poorly fitted or top-dose-only effect, or another doubt; inactive = no such curve, though single readings can be large; an effect the other way counts as inactive or inconclusive.

The target of assay [1] is Aldehyde dehydrogenase, mitochondrial (Homo sapiens) (UniProt P05091). The experiment in a line: qHTS for Inhibitors of the Aldehyde Dehydrogenase Family (ALDH2) Confirmatory screens (AID 2061303; active = well fitted inhibition curve with a large enough effect; title and protocol of this record describe different tests; note: nearly all actives have a fitted effect of over 45% in size; note: potency is the fitted concentration of half-maximal effect). (In general: In qHTS, concentration-response curves come from the screen itself.)
The nature of assay [2]: qHTS for Inhibitors of the Aldehyde Dehydrogenase Family (ALDH1A2, ALDH1A3, ALDH2, ALDH3A1) (AID 2061307). For Potency: test system not described further here; potency is the fitted concentration of half-maximal effect. Note: nearly all actives have a fitted effect of over 50% in size.
Assay [3] deals with Retinaldehyde dehydrogenase 3 (Homo sapiens) (UniProt P47895). Kind of assay: qHTS for Inhibitors of the Aldehyde Dehydrogenase Family (ALDH1A3) Confirmatory screens (AID 2061311). Note: nearly all actives have a fitted effect of over 60% in size. Note: potency is the fitted concentration of half-maximal effect.
Assay [4] deals with Retinal dehydrogenase 2 (Homo sapiens) (UniProt O94788). The experiment in a line: qHTS for Inhibitors of the Aldehyde Dehydrogenase Family (ALDH1A2) Confirmation screens (AID 2061314). Note: nearly all actives have a fitted effect of over 65% in size. Note: potency is the fitted concentration of half-maximal effect.
The target in assay [5] is Retinaldehyde dehydrogenase 3 (Homo sapiens) (UniProt P47895). The experiment in a line: qHTS for Inhibitors of the Aldehyde Dehydrogenase Family (ALDH1A3) Primary screen (AID 2061315).
The target in assay [6] is Aldehyde dehydrogenase 1A1 (Homo sapiens) (UniProt P00352). Kind of assay: qHTS for Inhibitors of the Aldehyde Dehydrogenase Family (ALDH1A1) Confirmatory screens (AID 2061316). Note: nearly all actives have a fitted effect of over 65% in size. Note: potency is the fitted concentration of half-maximal effect.
The target in assay [7] is Aldehyde dehydrogenase, mitochondrial (Homo sapiens) (UniProt P05091). Kind of assay: qHTS for Inhibitors of the Aldehyde Dehydrogenase Family (ALDH2) Primary screen (AID 2061308). Note: nearly all actives have a fitted effect of over 55% in size. Note: potency is the fitted concentration of half-maximal effect.
The nature of assay [8]: BET inhibitor-based combinations targeting novel dependencies in MECOM-rearranged (r) AML: OCI-AML3 cell line (AID 2202232). Note: potency is the fitted concentration of half-maximal effect; nearly all actives have a fitted effect of over 35% in size. Particulars: Potency: OCI-AML3 viability. Put shortly:
(§1)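 Cells were plated at 500 per well and exposed to an 11-point dose series of each drug for 48 hr. Viability was measured by CellTiter-Glo luminescence, normalized to DMSO and empty-well controls, and summarized as AUC and per-cell-line Z-AUC.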

The nature of assay [9]: BET inhibitor-based combinations targeting novel dependencies in MECOM-rearranged (r) AML: HNT-34 cell line (AID 2202234). Note: nearly all actives have a fitted effect of over 35% in size. Note: potency is the fitted concentration of half-maximal effect. Put shortly:
(§2)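 Activity is given as area under the curve and as Z-AUC, mean-centred within each cell line. It comes from 11-point dose curves normalized to DMSO and empty wells. CellTiter-Glo luminescence was read after 48 hr drug exposure of 500 cells/well.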

A short description of assay [10]: BET inhibitor-based combinations targeting novel dependencies in MECOM-rearranged (r) AML: UCSD-AML1 cell line (AID 2202235). Note: potency is the fitted concentration of half-maximal effect; nearly all actives have a fitted effect of over 40% in size. A digest of the protocol:
as §2

Assay [11] is described as follows: BET inhibitor-based combinations targeting novel dependencies in MECOM-rearranged (r) AML: AML-191 cell line (AID 2202236; note: potency is the fitted concentration of half-maximal effect; nearly all actives have a fitted effect of over 35% in size). Put shortly: as §1
Assay [12] in a line: BET inhibitor-based combinations targeting novel dependencies in MECOM-rearranged (r) AML: AML-194 cell line (AID 2202237; note: potency is the fitted concentration of half-maximal effect; nearly all actives have a fitted effect of over 40% in size). Put shortly:
as §1

Assay [13] has as its target Retinaldehyde dehydrogenase 3 (Homo sapiens) (UniProt P47895). Kind of assay: qHTS for Inhibitors of the Aldehyde Dehydrogenase Family (ALDH1A3) Validation screen (AID 2061312). Note: nearly all actives have a fitted effect of over 45% in size. Note: potency is the fitted concentration of half-maximal effect.

`CC(C)(C)OC(=O)N1CCN(c2ccc(NCc3ccc(-c4ccccc4F)o3)cc2)CC1`: the figures for the Potency in assay [1] and in [2] were 1.27 µM (active) and 12.7 µM (active), respectively. Besides, the Potency entry in assay [3], in assay [4] and in assay [5] was “inactive” each time.

On to `Cc1noc(C)c1-c1cccc(-c2nn3c(=O)cc(N4CCNCC4)nc3s2)c1`, for which the Potency in assay [1] is 3.98 µM (active); in assay [2], 0.891 µM (active); in assay [3], 17.8 µM (active); in assay [4], 6.31 µM (active). Also, in assay [5], the Potency entry is “inactive”.

As for `Cc1nc(SCC(=O)c2ccc(F)cc2)n[nH]1`, the Potency result in assay [1], in assay [2], in [3], in [4], in assay [5] and in [6] was “inactive” throughout.

For the molecule `Clc1cccc(-c2ccc(C3Nc4cccc5cccc(c45)N3)o2)c1`, the Potency in [1] is 5.04 µM (active); in assay [2], 10.1 µM (active); in assay [3] it was 1.59 µM (active); in assay [4], 11.3 µM (active).

With `CC1CCN(c2ccc(CNC(=O)CC3CCOCC3)cc2)CC1`, the Potency entry in [1] and in [2] was “inactive” in each case. The Potency in assay [3] was 10 µM (active).

As for `CC(=O)N1CCN(c2ccc(NCc3ccc(-c4cccc(Cl)c4)o3)cc2)CC1`, the Potency in [1] was 1.13 µM (active); in [2], 1.59 µM (active); in [7] it was 2.24 µM (active); in assay [6], 6.34 µM (active).

On to `COc1cc(Nc2ncc(F)c(Nc3ccc4c(n3)NC(=O)C(C)(C)O4)n2)cc(OC)c1OC`, for which the Potency entry in assay [1], in assay [2] and in assay [7] was “inactive” throughout. Moreover, the Potency in assay [8] was 9.34 µM (active); in assay [9] it was 1.18 µM (active); in [10] it was 1.48 µM (active); in assay [11], 5.9 µM (active); in [12], 7.42 µM (active).

`O=C(C1CCN(Cc2ccccc2-c2ccccc2F)CC1)N1CCC(Cc2ccccc2)CC1`: the Potency in assay [1] is 3.16 µM (active). Also, the Potency result in assay [2], in assay [3] and in assay [4] was “inactive” each time.

As to `CC(C)(C)OC(=O)N1CCN(c2ccc(NCc3cncc(-c4ccc(C#N)cc4)c3)cc2)CC1`, the Potency in assay [1] is 1.79 µM (active); in assay [2] it was 0.634 µM (active). In addition, the Potency result in assay [3], in assay [4], in [5] and in assay [6] was “inactive” in each case.

For the molecule `COc1ccccc1-c1cc(-c2ccccc2OC)c2onc(C)c2n1`, the Potency result in assay [1], in assay [2] and in assay [4] was “inactive” throughout. For the same molecule, in [3], the Potency is 25.1 µM (active).

For the molecule `Cc1ccc(-c2ccc(C=O)cc2)c(C)c1`, the Potency in [1] was 4.7 µM (active); in assay [2], 15.8 µM (active); in assay [3] it was 0.355 µM (active); in assay [4] it was 12.6 µM (active).

For `Fc1c(-c2ccc3ncnc(NCc4cccs4)c3c2)ccc2c1OCO2`, the Potency entry in [1], in assay [2], in [3], in assay [4], in [5] and in assay [6] was “inactive” each time.

As for `NC(=O)C1CCN(c2nccc(-c3ccc4c(c3)OCCO4)n2)CC1`, the Potency in assay [1] was 5.65 µM (active); in [2], 7.98 µM (active); in assay [3], 14.1 µM (active); in assay [4], 14.2 µM (active); in [6], 0.798 µM (active). Further, in assay [5], the Potency result was “inactive”.

`COc1ccnc(CCc2nc3ncccc3[nH]2)c1`: the Potency entry in assay [1], in [2], in [3], in assay [4], in [5] and in assay [6] was “inactive” in each case.

As to `COc1ccc(C2Nc3ccccc3C(=O)N2Cc2ccco2)cc1COc1cccc(NC(C)=O)c1` (configuration not stated), the Potency was 11.3 µM (active) in [1]; 12.7 µM (active) in [2]; 11.3 µM (active) in assay [3]; 11.3 µM (active) in [4]; 4 µM (active) in [6]. For the same molecule, the Potency result in assay [5] is “inactive”.

Regarding `O=C(Nc1cc(Cc2ccccc2)ccn1)c1ccc(-c2cccc([N+](=O)[O-])c2)o1`, the Potency in assay [1] was 11.2 µM (active); in assay [2], 7.08 µM (active); in assay [3], 7.94 µM (active); in assay [4], 5.01 µM (active). Moreover, the Potency result in [5] is “inactive”.

As to `CN[C@@H]1[C@H](O[C@H]2[C@H](O[C@@H]3[C@@H](O)[C@H](O)[C@@H](N=C(N)N)[C@H](O)[C@H]3N=C(N)N)O[C@@H](C)[C@]2(O)C=O)O[C@@H](CO)[C@H](O)[C@H]1O`, the Potency result in assay [1], in assay [2], in [3], in assay [13], in [4] and in assay [5] was “inactive” each time. In addition, the Potency result in [6] and in [9] was “inactive” in each case.

Regarding `Cc1ccc(C(=O)N2CCC(CCC(=O)N3CCCCC3)CC2)cc1`, the Potency result in assay [1], in [2], in assay [3] and in assay [4] was “inactive” each time.

Consider `Cc1cc(F)ccc1[C@H]1C[C@@H](N2CCN3C(=O)CC[C@H]3C2)CCN1C(=O)N(C)[C@H](C)c1cc(C(F)(F)F)cc(C(F)(F)F)c1`, for which the Potency result in assay [1], in assay [2], in [3], in assay [4], in assay [5] and in assay [6] was “inactive” throughout. For the same molecule, the Potency in assay [13] was 7.94 µM (active).

In the case of `Cc1ccc(OCCn2c(CCNC(=O)c3ccccc3[N+](=O)[O-])nc3ccccc32)cc1`, the Potency result in [1], in assay [2], in assay [3], in assay [4] and in assay [5] was “inactive” each time.

For `Cc1ccc(-c2nn3c(C)nnc3s2)cc1NCc1ccc(-c2cccc(Cl)c2)o1`, the Potency in [1] is 3.18 µM (active); in [2], 3.57 µM (active); in assay [3], 12.7 µM (active); in assay [4] it was 12.7 µM (active); in [6], 6.34 µM (active). For the same molecule, in assay [5], the Potency result was “inactive”.

As to `CCn1cc2nc(SCc3ccc(C)cc3)n(CCc3ccccc3)c(=O)c2n1`, the Potency is 14.1 µM (active) in assay [1], 10 µM (active) in assay [2], 0.447 µM (active) in assay [3] and 7.94 µM (active) in [4].

Turning to `CC(=O)N1CCN(c2ccc(NCc3ccc(-c4ccc(Br)cc4)o3)cc2)CC1`, the Potency was 0.142 µM (active) in assay [1]; 2.01 µM (active) in assay [2]; 25.2 µM (active) in [3]; 2.52 µM (active) in assay [4]; 5.65 µM (active) in [6]. Moreover, the Potency entry in assay [5] is “inactive”.
